TDP1 cell CPT – DT40-hTDP1 cell growth loss with CPT | actives 12% (n = 420,000) | Potency, µM (top dose mostly 46.2 µM), for inactives: at the highest dose activity change, negative = growth inhibition, actives largely listed as inhibitors | chicken DT40 Tdp1-/-;hTDP1 cells + 20 nM CPT, ATP luminescence, 48 h; note: nearly all actives have a fitted effect of over 55% in size
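Chicken DT40 Tdp1-/- cells stably complemented with human TDP1 were seeded at 400 cells/well in medium containing 20 nM camptothecin, exposed to pin-transferred compounds, and grown at 37 °C for at least 48 hr. Viability was read as ATP luminescence.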
KB-V1 cytotox – KB-V1 MDR subline cytotoxicity; KB-V1 MDR cells viability, CellTiter-Glo, 72 h; Potency, µM (doses to about 46.1 µM), hits mostly cytotoxic; actives 3.4% (n = 400,000); AID 1347076; note: nearly all actives have a fitted effect of over 60% in size
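Following 72 h at 37 degrees C with compound, KB-V1 cell viability was read by CellTiter-Glo luminescence, medium being phenol-red-free DMEM plus 10% FBS; concentration-response parameters came from normalized, curve-fitted qHTS data.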
HT1080-NT tox – kills 2HG-producing HT-1080-NT fibrosarcoma cells. HT-1080-NT fibrosarcoma viability, CellTiter-Glo ATP luminescence, 48 h. Potency, µM (highest dose often 46.1 µM), inactives show at the top dose activity, negative = less viability, hits mostly cytotoxic. actives 1.6% (n = 360,000);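 note: NT is the 2HG producing partner of a matched IDH1 knockdown line; 0% = DMSO-treated cells and -100% = media-only wells without cells; nearly all actives have a fitted effect of over 55% in size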
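A 48-hour cytotoxicity screen used HT-1080-NT cells plated 2 hours before compound delivery. ATP-based CellTiter-Glo luminescence measured viability, normalized to DMSO and no-cell controls.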
HT1080 IDH1KD tx – kills HT-1080 cells with IDH1 knockdown; Potency, µM (titrated, usually from 46.1 µM), inactives show at the highest dose activity, negative = toxicity, most hits filed as cytotoxic; actives 2% (n = 360,000); HT-1080 IDH1 knockdown viability, ATP luminescence, 48 h;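 note: 0% = DMSO wells and -100% = cell-free medium wells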
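IDH1KD HT-1080 cells, 750/well, RPMI + 5% FBS; compound pinned after 2 h settling; 48 h, 37 °C; CellTiter-Glo luminescence; % activity normalised to DMSO and no-cell wells; curves fitted, classed by r2 and efficacy.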
DT40 TDP1 no CPT – qHTS for Inhibitors of human tyrosyl-DNA phosphodiesterase 1 (TDP1): qHTS in cells in absence of CPT; AID 686978, 2013; Potency, µM (series often up to 46.2 µM), for the others: at the top dose activity change, negative = growth inhibition, most hits filed as inhibitors; DT40 Tdp1-/- hTDP1 cells, no CPT, ATP luminescence, 48 h; actives 15% (n = 420,000); note: nearly all actives have a fitted effect of over 55% in size
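Chicken DT40 Tdp1-/- cells stably complemented with human TDP1 were seeded at 400 cells/well with DMSO in place of 20 nM camptothecin. After compound pinning, cells grew at least 48 hr at 37 °C; viability read by CellTiter-Glo luminescence.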
KB-3-1 cytotox – kills parental KB-3-1 adenocarcinoma cells | KB-3-1 viability, CellTiter-Glo ATP luminescence, 72 h | actives 1.4% (n = 400,000) | Potency, µM (titrated, usually from 46.1 µM), most hits filed as cytotoxic; note: nearly all actives have a fitted effect of over 60% in size
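Parental KB-3-1 adenocarcinoma cells in phenol-red-free DMEM with 10% FBS were pin-treated with compounds at several concentrations, incubated 72 h at 37 °C, and viability read by CellTiter-Glo luminescence; concentration-effect curves were fitted after normalization.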
Starred values were filed as active, the others as inactive; i = inactive; ? = inconclusive; · = no result shown; [ ] = remark or other dose. This is a sample that favours compounds with a hit; in the whole collection about 19% have one here. Calls come from the whole dose curve; as a rule, active = well fitted curve in the direction sought with a large enough effect; inconclusive = small, poorly fitted or top-dose-only effect, or another doubt; inactive = no such curve, though single readings can be large; an effect the other way counts as inactive or inconclusive. Unless noted, % is set by controls: 0 for no effect and ±100 for the full control effect; potency is the fitted concentration of half-maximal effect.

SMILES | TDP1 cell CPT | KB-V1 cytotox | HT1080-NT tox | HT1080 IDH1KD tx | DT40 TDP1 no CPT | KB-3-1 cytotox
Cc1ccc([N+](=O)[O-])cc1S(=O)(=O)Nc1cccc(S(=O)(=O)Nc2ccccc2C(=O)O)c1 | -8% | · | 5% | 2% | 11% | ·
CCCn1c(=O)c(C(=O)NCCc2ccccc2)c(O)c2ccccc21 | 13µM* | ? | 17% | -1% | ? | ?
Cc1ccc(C(C)C)c(OCC(=O)Nc2cccc(NC(=O)c3ccco3)c2)c1 | ? | i | · | · | 21µM* | i
CCOC1=C2CN(S(=O)(=O)c3ccc(Cl)cc3)[C@H](c3ccccc3)C[C@@H]2N(S(=O)(=O)c2ccc(C)cc2)[C@H](c2ccccc2)C1 | -12% | i | 21% | 5% | ? | i
O=C(NCc1ccc(Cl)cc1)C1CCN(S(=O)(=O)Cc2ccccc2)CC1 | -16% | i | · | · | -1% | i
OCc1cn(-c2ccccc2)nc1-c1ccc2c(c1)OCCO2 | ? | ? | -7% | -15% | 23µM* | i
O=C(c1cccs1)N1CCN(c2nc3ccccc3s2)CC1 | ? | i | -2% | 4% | ? | i
CCC(=O)NC(Cc1ccccc1)c1nc2ccccc2[nH]1 (configuration not stated) | 7% | i | 5% | 1% | 0% | i
O=C(NCc1ccccc1)c1csc2c1CCCCC2 | -13% | i | 0% | 6% | -14% | i
COc1cccc(N2CCN(C(=O)C3CCC(=O)N(C4CCCCCC4)C3)CC2)c1 (configuration not stated) | 15µM* | ? | -13% | -9% | 18µM* | i
COc1ccc2[nH]c3c4c(ccc3c2c1)C(=O)C=CC4=O | 0.23µM* | i | 13µM* | 16µM* | 0.26µM* | 9.2µM*
Cc1noc(C)c1C(=O)N(CC(=O)Nc1ccc(Cl)c(C(F)(F)F)c1)Cc1ccco1 | -23% | ? | -3% | -3% | -27% | i
Cc1ccc(NC(=O)COC(=O)c2cccnc2Cl)cc1S(=O)(=O)N1CCOCC1 | -14% | i | -1% | -1% | 10% | i
Cc1cccc(NC(=O)c2ncn3c2C(=O)N(C)CC3)c1 | -11% | i | 12% | 5% | ? | i
CC1CCN(C(=S)SCc2nc(N)nc(Nc3ccccc3)n2)CC1 | -12% | ? | -7% | -2% | -12% | i
COc1ccccc1CN(Cc1nc2ccccc2c(=O)[nH]1)C(=O)Nc1cccc(C)c1 | 3.3µM* | ? | 7.1µM* | 3.5µM* | 3.7µM* | i
Cc1ccc(NC(=S)NCCc2ccc(F)cc2)c(C)c1 | -9% | i | -2% | -3% | ? | i
Cc1ccc2oc(C(=O)NCC(c3ccco3)N3CCCC3)c(C)c2c1 (configuration not stated) | 29µM* | i | ? | ? | ? | i
COc1ccc(CCNC(=O)CCc2c(C)c3cc4c(C)coc4c(C)c3oc2=O)cc1OC | 21µM* | · | · | · | 8.2µM* | ·
CSc1ccccc1OCc1cc(C(=O)NCCCn2nc(C)cc2C)no1 | 16µM* | · | -3% | -16% | 21µM* | ·
Cc1ccc(-c2noc(CCC(=O)NCC3CCN(Cc4cccc(C)c4)CC3)n2)cc1 | 18µM* | ? | ? | ? | ? | ?
CC(C)CNc1ncnc2onc(-c3ccc(Cl)cc3)c12 | -27% | i | · | · | -25% | i
COCCNc1nc(NCCOc2ccccc2Cl)c2sc(-c3ccccc3)cc2n1 | 9.2µM* | i | ? | ? | 13µM* | i
Cc1cc(C)c(NC(=O)C2CCN(C(=O)N3CC(C)Oc4ccc(Cl)cc43)CC2)c(C)c1 (configuration not stated) | ? | i | · | · | 21µM* | i
CCC(=O)NC(=S)NNC(=O)c1ccc(OC)cc1 | 29µM* | ? | -22% | ? | 22µM* | i
SMILES | TDP1 cell CPT | KB-V1 cytotox | HT1080-NT tox | HT1080 IDH1KD tx | DT40 TDP1 no CPT | KB-3-1 cytotox
Fc1ccccc1NC(=S)NCCc1cccc(Cl)c1 | 8.2µM* | i | -19% | -25% | 7.3µM* | i
Cc1ccc(-c2cc(C(=O)Oc3ccccc3)c3cc(C)ccc3n2)cc1 | 7% | ? | · | · | -8% | i
CCc1ccc(-c2ccc3nnc(SCC(=O)Nc4cccc(C(C)=O)c4)n3n2)cc1 | -21% | · | · | · | ? | ·
COc1ccc([N+](=O)[O-])c(C=CC(=O)c2ccccn2)c1 | 5.2µM* | ? | ? | ? | 2.3µM* | ?
COc1ccc(NC(=O)c2cccc(-c3ccc(O)cc3)c2)cn1 | 15µM* | i | ? | 2.1µM* | 21µM* | ?
Cn1cccc1/C=C1\SC(=Nc2cccc(O)c2)NC1=O | 21µM* | i | ? | 15µM* | 21µM* | ?
Cc1cc(C)cc(OCC(=O)N(Cc2cccs2)C2CCS(=O)(=O)C2)c1 (configuration not stated) | -16% | 8.2µM* | -3% | -2% | 0% | i
COC(=O)C(Cc1c[nH]c2ccccc12)NC(=O)COc1cccc(C)c1 (configuration not stated) | -20% | · | · | · | ? | ·
O=C(CCC1CCCCC1)NCCN1C2=NC[C@H](Cc3ccc(O)cc3)N2C[C@H]1Cc1ccc(O)cc1 | ? | ? | 2% | 7% | ? | i
